# Source: PubChem (National Center for Advancing Translational Sciences (NCATS))
# AMA1-RON2 inh: inhibitors of Plasmodium falciparum AMA1-RON2 interaction; AlphaScreen AMA1-biotinylated RON2 peptide binding; Potency, µM (series often up to 58.2 µM), for inactives: at the highest dose activity change, negative = inhibition, most hits filed as inhibitors; 360,000 compounds, 0.2% hits; AID 720542;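 also: 0% = vehicle wells and -100% = peptide control; nearly all actives have a fitted effect of over 45% in size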
#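 AMA1 (3D7) with his tag at 25 nM final met compounds first, then biotinylated RON2 peptide at 25 nM; detection used donor plus acceptor beads, 10 µg/mL apiece, read by AlphaScreen after 30 min at room temperature.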
# Sm TGR block: blocks Schistosoma mansoni thioredoxin glutathione reductase | Q962Y6 | purified TGR, DTNB reduction, TNB absorbance 405 nm | Potency, µM (top dose mostly 114 µM), inactives show at the highest dose activity change, negative = inhibition, actives largely listed as inhibitors | 360,000 compounds, 3% hits; also: % is scaled to controls: 0 for no effect and ±100 for the full control effect; nearly all actives have a fitted effect of over 60% in size
#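 First, TGR (20 nM dispensed) and NADPH were mixed with compound. Second, a 15 min room-temperature incubation followed. Third, further NADPH and then DTNB were added to start the reaction. Finally, TNB absorbance was monitored kinetically.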
# Pf growth 96h: P. falciparum growth inhibition at 96 hour, primary screen for plastid delayed-death inhibitors; 320,000 compounds, 6.9% hits; AID 504834; Potency, µM (titrated, usually from 28.7 µM), inactives show at the highest dose activity change, negative = inhibition, most hits filed as inhibitors; P. falciparum luciferase reporter growth, 96 h; also: % is scaled to controls: 0 for no effect and ±100 for the full control effect
#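 Two-generation exposure (96 h) targets delayed-death phenotype. Reporter parasites carrying integrated firefly luciferase, in red cells at 2% hematocrit and 0.05% parasitemia final, kept at 37 C, 5% CO2; luminescence loss indicates inhibition.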
# NS1 function inh: blocks influenza NS1 protein function. Potency, µM (doses to about 46.1 µM), for inactives: top-dose activity, positive = more growth. 270,000 compounds, 0.4% hits; calls by dose curve; also: actives are rising curves; nearly all actives have a fitted effect of over 50% in size
#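 Growth recovery, yeast-based: influenza A NS1 expressed in S. cerevisiae causes slow growth, and suppressors are detected by OD600. The parent strain without NS1 is used as positive control.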
# Pf growth 48h: inhibits P. falciparum growth in the first generation, 48 h. Potency, µM (titrated, usually from 28.7 µM), without a hit: at the top dose activity change, negative = inhibition, usual class: inhibitors. AID 504832. P. falciparum luciferase growth in erythrocytes, 48 h. 310,000 compounds, 5.9% hits; also: % is scaled to controls: 0 for no effect and ±100 for the full control effect
#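 Here the parasites carry a stable luciferase gene and grow inside erythrocytes in Albumax-based RPMI medium with compound for one erythrocytic cycle. Activity is scored as loss of luminescent signal.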
# * hit, by the source's call; ? = inconclusive; · = no result shown; [ ] = remark or other dose. Most compounds without a hit are left out; they make up all but 11% or so of the library. Unless noted, calls follow the shape of the dose curve; as a rule, active = well fitted curve in the direction sought with a large enough effect; inconclusive = small, poorly fitted or top-dose-only effect, or another doubt; inactive = no such curve, though single readings can be large; an effect the other way counts as inactive or inconclusive. Potency is read from the fitted curve at half-maximal effect.
SMILES,AMA1-RON2 inh,Sm TGR block,Pf growth 96h,NS1 function inh,Pf growth 48h
COc1ccccc1-c1nc2c3ccccc3nc(=S)n2[nH]1,102%,3%,1.5µM*,1%,4.7µM*
O=[N+]([O-])c1ccccc1/C=N/N1CCN(c2ccncc2S(=O)(=O)N2CCCCC2)CC1,-3%[11.6 µM],0%,2.3µM*,22%,12µM*
CCCCCCCCCCCn1nnnc1N,20%,·,·,·,·
CC1CCC(NC(=O)c2[nH]c(C(F)(F)F)nc2-c2ccccc2)CC1 (centres undefined),25%,·,·,·,·
O=C(c1ccc(CS(=O)(=O)c2ccccc2)o1)N1CCC2(CC1)OCCO2,-25%,22µM*,-4%,24%,18%
COc1ccc(C(NC(=O)CN2C(=O)NC3(CCc4ccccc43)C2=O)c2ccc(OC)cc2)cc1 (centres undefined),-1%,-2%,?,·,10µM*
CN=C1SC(C(=O)Nc2ccccc2Cl)CC(=O)N1c1ccc(OC(F)(F)Cl)cc1 (centres undefined),-2%,-3%,0%,·,10µM*
O=C(COc1coc(CN2CCN(c3ccccc3)CC2)cc1=O)Nc1cccc(F)c1,5%,-2%,?,·,5%
C=CCN(CC=C)Cc1c(O)ccc2c1oc(=O)c1ccccc12,21µM*,·,·,·,·
COc1ccc(/C=N/Nc2nc(Nc3ccccc3)nc(N3CCCC3)n2)cc1[N+](=O)[O-],79%,-1%,-6%,·,2.1µM*
O=C(CCCc1ccccc1)Nc1ccc(S(=O)(=O)N2CCOCC2)cc1,-6%,1%,10µM*,-9%,?
CN(CC(=O)NNC(=O)CNC(=O)c1cccs1)S(=O)(=O)c1ccc(Cl)cc1,69%,-11%,14%,·,3%
O=c1c2cc(F)ccc2sn1-c1ccc(F)cc1,9%,-23%,8%,·,4.1µM*
CNC(=S)N/N=C(\C)c1ccc(N2CCOCC2)cc1,83%,-4%,10µM*,-17%,-4%
CCc1ccc(OCC(=O)N2CCN(c3ccccc3F)CC2)cc1,8%,6%,6.6µM*,·,17%
COc1ccc(CC(=O)n2[nH]c(=O)cc(C)c2=O)cc1OC,7%,22µM*,0%,1%,?
O=C(c1ccc2c(c1)CCN2S(=O)(=O)c1ccc(Cl)cc1)N1CCN(c2ccc(F)cc2)CC1,·,0%,·,·,·
COC(=O)CCc1sc(Nc2ccc(OC)cc2)nc1-c1ccc(OC)cc1,·,-3%,·,·,·
Cc1ccc(C2(c3noc(CN(C)CCCN4CCOCC4)n3)CCCC2)cc1,·,-1%,8.3µM*,-5%,-9%
CC(C)c1ccc(NC(=O)C(Cc2ccccc2)NS(=O)(=O)c2ccc3c(c2)oc(=O)n3C)cc1 (centres undefined),·,7%,·,·,·
N#Cc1cccc(NC(=O)CCN2C(=O)C3CCCCC3C2=O)c1 (centres undefined),-13%,·,·,·,·
COc1ccc(OC)c(CC2C(=O)Nc3ccc(Br)cc32)c1 (centres undefined),·,8%,·,·,·
CCCCCOC(=O)C1=C(C)NC(=O)NC1c1ccc(OC)cc1 (centres undefined),-15%,1%,92%,?,21%
CN(C)/N=C/c1ccc(Sc2ccc([N+](=O)[O-])cc2[N+](=O)[O-])o1,-6%,28µM*,-22%,-5%,-11%
COC(=O)c1ccc(C2Nc3c(C)cc(C)cc3C3C=CCC32)cc1 (centres undefined),·,1.1µM*,·,·,·
SMILES,AMA1-RON2 inh,Sm TGR block,Pf growth 96h,NS1 function inh,Pf growth 48h
O=C(O)CSCC(=O)N1CCN(S(=O)(=O)c2cc(Cl)cc(Cl)c2)CC1,-5%,-1%,15%,-1%,-5%
COc1ccccc1N1CCN(C(=O)c2cnn(-c3ccc(F)cc3F)c2C2CCNCC2)CC1,·,6%,·,·,·
CC(C)c1ccc(NS(=O)(=O)c2ccc3[nH]cc(C(=O)NCC4CCCO4)c(=O)c3c2)cc1 (centres undefined),·,6%,·,·,·
CCOC(=O)c1c(-c2ccc(C)o2)csc1NC(=O)CN1CCN(CC)CC1,1%,50µM*,-12%,7%,8%
CC(C)OC(=O)c1nn2c(C(F)(F)F)cc(-c3ccco3)nc2c1Cl,4%,-13%,13µM*,0%,8%
CCOc1ccc(NC(=O)COc2ccc(C(=O)NC(C)c3ccc(S(N)(=O)=O)cc3)cc2OC)cc1 (centres undefined),28%,5%,?,·,12µM*
Oc1ccc(Cl)cc1CNCc1ccc(Cl)cc1,37%,-5%,5.9µM*,·,3.7µM*
Cc1ccc(C)c(S(=O)(=O)N2CCN(C(=O)c3ccccn3)CC2)c1,-3%,?,-20%,·,-12%
COCc1nn2cc(-c3ccc(C)cc3)nc2s1,·,6%,·,·,·
COc1ccc(N(CC2CO2)S(=O)(=O)c2ccccc2)cc1 (centres undefined),32%,40µM*,-20%,4%,6%
CCOC(=O)N1CCN(CC(O)c2ccc3c(c2)CCN3)CC1 (centres undefined),-13%,-3%,?,12%,43%
CN(CCC1CCOCC1)C(=O)CC1C(=O)NCCN1Cc1c(F)cccc1Cl (centres undefined),-12%,45µM*,?,-7%,-14%
CCOc1ccc(CC(=O)NCc2ccc3c(c2)CCN3C(C)=O)cc1OCC,·,-7%,·,·,·
CC(=O)NC1C(=O)N(CCN2CCOCC2)c2ccc(C)cc21 (centres undefined),32µM*,-5%,?,6%,3%
CCn1c(O)c(/C=N/NC(=O)c2ccccc2)c(=O)[nH]c1=S,-6%,-8%,58%,-5%,?
CCOC(=O)c1cc(-c2ccc(/C=C3/C(=O)NC(=O)C(C#N)=C3C)o2)ccc1Cl,-9%,7.9µM*,38%,19%,17%
O=C(/C=C/c1ccc(-c2cccc([N+](=O)[O-])c2)o1)N1CCOCC1,-18%,40µM*,55%,-8%,97%
Cc1ccc(NC(=O)Cn2nc(C(=O)O)c3ccccc3c2=O)c([N+](=O)[O-])c1,-5%,-2%,27%,1%,22%
COc1cccc(OC)c1OC(=O)/C=C/c1ccc(C)o1,-18%,35µM*,2%,-12%,-1%
COc1ccc(C)cc1N(CC(=O)NCCSCc1ccco1)S(=O)(=O)c1ccc(C)cc1,-12%,32µM*,-24%,-1%,0%
COc1ccc(N2CCN(c3nc4ccccc4n4c(C)nnc34)CC2)cc1,·,5%,·,·,·
O=C(COC(=O)c1ccncc1)NCCCc1ccccc1,-4%,-8%,9%,16%,23%
